87 molecules from article PMC4336329 (PLoS ONE, 2015) can be followed below.

Among all 310,000 compounds or so, about 14,000 (4.5%) showed an effect of 50% or more. Effects have a minus sign here. For the sample, strong results were picked, then their nearest neighbours and some compounds at random.
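Further: peak tail current of the secondary pulse compared with the same well before compound.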

The test deals with human ether-à-go-go-related gene (hERG) potassium channel (human, UniProt Q12809). Description: primary screen, population patch clamp on CHO cells stably expressing hERG; higher = less effect of the substance.
human ether-à-go-go-related gene (hERG) potassium channel, sequence (Q12809 whole entry, looked up): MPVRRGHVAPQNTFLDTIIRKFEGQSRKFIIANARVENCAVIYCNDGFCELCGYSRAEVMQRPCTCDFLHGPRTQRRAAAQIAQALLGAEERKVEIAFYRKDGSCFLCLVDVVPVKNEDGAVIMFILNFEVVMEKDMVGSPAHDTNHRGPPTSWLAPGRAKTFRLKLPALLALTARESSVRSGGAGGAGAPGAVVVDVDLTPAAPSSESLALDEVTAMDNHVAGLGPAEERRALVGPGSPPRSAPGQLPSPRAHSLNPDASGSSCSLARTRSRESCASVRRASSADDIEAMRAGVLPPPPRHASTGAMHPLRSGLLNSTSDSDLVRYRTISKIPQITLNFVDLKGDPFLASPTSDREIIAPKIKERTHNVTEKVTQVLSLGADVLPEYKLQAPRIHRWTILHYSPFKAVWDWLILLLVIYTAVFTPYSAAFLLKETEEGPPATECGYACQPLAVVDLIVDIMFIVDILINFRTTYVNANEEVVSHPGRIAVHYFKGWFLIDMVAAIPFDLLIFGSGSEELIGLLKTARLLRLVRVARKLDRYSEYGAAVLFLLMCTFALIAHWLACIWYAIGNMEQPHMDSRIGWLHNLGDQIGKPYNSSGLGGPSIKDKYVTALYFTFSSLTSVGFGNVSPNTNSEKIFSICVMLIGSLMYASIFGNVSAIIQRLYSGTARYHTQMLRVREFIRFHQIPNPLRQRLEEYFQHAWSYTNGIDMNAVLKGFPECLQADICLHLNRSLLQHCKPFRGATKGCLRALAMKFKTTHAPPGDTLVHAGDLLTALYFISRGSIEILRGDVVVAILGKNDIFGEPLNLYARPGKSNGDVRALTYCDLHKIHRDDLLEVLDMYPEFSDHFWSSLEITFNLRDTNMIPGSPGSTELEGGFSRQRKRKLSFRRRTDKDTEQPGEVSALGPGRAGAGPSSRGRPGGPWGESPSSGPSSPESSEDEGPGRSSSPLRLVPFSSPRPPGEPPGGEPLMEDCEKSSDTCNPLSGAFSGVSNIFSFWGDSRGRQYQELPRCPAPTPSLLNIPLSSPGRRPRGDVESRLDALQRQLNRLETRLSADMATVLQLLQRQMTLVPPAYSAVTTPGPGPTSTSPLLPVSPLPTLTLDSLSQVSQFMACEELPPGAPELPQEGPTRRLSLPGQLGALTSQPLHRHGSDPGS
Take `CSc1nnc2c3cc(F)ccc3n(Cc3ccccc3)c2n1`: the “hERG current change (%, negative = inhibition) at 10uM” value is on record as 13.6%.
For `Cc1c(CN2CCC(CO)(CCOc3ccccc3)CC2)[nH]c2ccc(Cl)cc12` the value was -71%; for `O=c1c2ccccc2ncn1-c1ccc(Cl)c(Cl)c1`, -1.01%.
On to `CCC(C)CCN1C(Nc2ccccc2)=NC[C@@H]1Cc1ccccc1` (stereo partly drawn), for which the “hERG current change (%, negative = inhibition) at 10uM” value was -59.6%.
The same measure for `Cc1cccc2sc(N(CCCN(C)C)C(=O)c3ccco3)nc12.Cl`: -74.9%; for `CC(=O)Nc1ccc(N/C(N)=N/c2nc(C)cc(C)n2)cc1`: 14%; for `CCOc1ccc(CCNC(=O)COC(=O)C2CCN(c3ccc(C(F)(F)F)cn3)CC2)cc1OCC`: -10.9%.
Turning to `CCOC(=O)C1(Cc2ccccc2C(F)(F)F)CCN(C2CCSC2)CC1` (stereo not drawn), the “hERG current change (%, negative = inhibition) at 10uM” value is -25.2%.
For `COc1ccc(CNC(=O)CN(C(=O)c2csnn2)c2cccc3c2CCCC3)cc1` the value was -14.9%.
Consider `O=C(Nc1cccc2ccccc12)NC1CCCCC1O` (stereo not drawn), for which the “hERG current change (%, negative = inhibition) at 10uM” value is given as 0.227%.
For `O=C(Nc1cc(S(=O)(=O)N2CCOCC2)ccc1OCC(F)(F)F)C1=COCCO1` the value was -42.8%; for `C[C@@H](CN1C2=NC[C@H](C)N2C[C@H]1Cc1ccc(O)cc1)NC(=O)CCC1CCCCC1`, -11.9%; for `CCOc1ccc(-c2csc(NC(=O)C3CCCO3)n2)cc1` (stereo not drawn), 4.35%.
Regarding `COc1cc(C=O)ccc1OS(=O)(=O)c1ccccc1[N+](=O)[O-]`, the “hERG current change (%, negative = inhibition) at 10uM” value was 4.1%.
The same measure for `COc1ccc(CNC(=O)C(C)N2C(=O)NC(c3ccccc3)(c3ccccc3)C2=O)cc1` (stereo not drawn): -86.5%.
In the case of `O=c1cc(Cc2nnc(SCc3ccccc3)n2-c2ccc(Cl)cc2)[nH]c(=O)[nH]1`, the “hERG current change (%, negative = inhibition) at 10uM” value amounted to 0.593%.
Take `COc1ccc(NC(=O)C2CCCN(C)C2)cc1OCC(C)C` (stereo not drawn): the “hERG current change (%, negative = inhibition) at 10uM” value is listed as -1.9%.
As to `O=C(CCN1C(=O)COc2ccccc21)N1CCN(c2ccccn2)CC1`, the “hERG current change (%, negative = inhibition) at 10uM” value was -69.3%.
As for `CCOC(=O)c1c([N+](=O)[O-])c(C)[nH]c(=O)c1C#N`, the “hERG current change (%, negative = inhibition) at 10uM” value is 21.1%.
For `CSc1cccc(NC(=O)/C=C/c2ccc(Cl)cc2)c1` the value was -4.08%; for `CC(C)(C)c1ccc(/C=C/C(=O)NCCCn2ccnc2)cc1`, -46.5%; for `Cc1ccc(/C=N/NC(=O)CSc2nc3ccccc3n2Cc2ccccc2)o1`, -33.9%.
On to `CN(CC(=O)Nc1ccc(Cl)c(C(F)(F)F)c1)C(=O)c1cn2ccccc2n1`, for which the “hERG current change (%, negative = inhibition) at 10uM” value was -61.9%.
As for `Cc1ccc(C(=O)N/C(=C/c2ccc(Cl)cc2)C(=O)NCC2CCCO2)cc1` (stereo not drawn), the “hERG current change (%, negative = inhibition) at 10uM” value was -48.7%.
For `CCOC(=O)c1[nH]ncc1CN1CCCC(C(=O)c2ccc(C(C)(C)C)cc2)C1` (stereo not drawn) the value was -17.6%; for `Cn1cc(C2=C(c3ccc(Cl)cc3Cl)C(=O)NC2=O)c2ccccc21`, 33%.
Regarding `COC(=O)c1cc(-c2ccc(Cl)cc2Cl)n[nH]1`, the “hERG current change (%, negative = inhibition) at 10uM” value is 14.1%.
The same measure for `CCN1CCN(c2nnc(-c3ccccc3)c3ccccc23)CC1`: -36.8%.
Consider `CCOC(=O)C1C(=O)NC(N2CCCCC2)=NC1c1ccco1` (stereo not drawn), for which the “hERG current change (%, negative = inhibition) at 10uM” value was found to be 8.22%.
The same measure for `CCC(=O)c1ccccc1OCCCN1C(=O)NC(C)(C)C1=O`: 0.00578%; for `Cc1[nH]n(-c2ccc([N+](=O)[O-])cc2)c(=O)c1/C=N/N1CCOCC1`: 0.128%.
Take `CCN(CC)CCCN(Cc1cc2cc3c(cc2[nH]c1=O)OCO3)C(=O)Nc1ccccc1OC`: the “hERG current change (%, negative = inhibition) at 10uM” value came to -10.6%.
The same measure for `O=C(CC1OC(=O)c2ccccc21)Nc1cc(Cl)ccc1N1CCCC1` (stereo not drawn): -8.18%; for `O=C(CN1C(=O)S/C(=C\c2cccc(Cl)c2)C1=O)NC1C=CS(=O)(=O)C1` (stereo not drawn): 18.1%.
For `c1ccc(C2c3[nH]c4ccccc4c3CCN2Cc2cccn2-c2ccccn2)nc1` (stereo not drawn) the value was -70.5%; for `CCC1=C(C)CN(C(=O)NCCc2ccc(S(=O)(=O)NC(=O)NC3CCC(C)CC3)cc2)C1=O` (stereo not drawn), -13.5%; for `C=CCNC(=O)c1cn(CC)c2cc(N3CCN(C(=O)c4ccco4)CC3)c(F)cc2c1=O`, -63.6%.
For the molecule `O=C(CN1CCN(c2ccccc2F)CC1)c1ccc(O)c(O)c1`, the “hERG current change (%, negative = inhibition) at 10uM” value is -70.7%.
In the case of `C=C(C)CNC(=S)N/N=C(\C)c1ccc(-n2ccnc2)cc1`, the “hERG current change (%, negative = inhibition) at 10uM” value was -37.7%.
For `c1ccc(CCC2Cc3ccccc3N2)cc1` (stereo not drawn) the value was -0.839%; for `Cc1ccc(-c2noc(-c3ccccc3C(=O)NCC3CCCO3)n2)cc1` (stereo not drawn), -18.6%; for `CCOC(=O)C1CCN(C(=O)CSc2cc(=O)n(CC)c3ccccc23)CC1`, -29.4%.
For `CC(NS(=O)(=O)c1ccc(Br)cc1)C(=O)NC1CCCCCC1` (stereo not drawn) the value was 5.35%; for `CC(NC(=O)C1CCN(S(=O)(=O)N2CCC3(CC2)OCCO3)CC1)c1ccccc1` (stereo not drawn), 20.9%.
`Cc1cc(C)nc(SCc2ccc(C(=O)N/N=C/c3ccncc3)cc2)n1`: the “hERG current change (%, negative = inhibition) at 10uM” value is -50.5%.
The same measure for `C=CCSc1nnc2nc3c(nn12)c1cc(C)ccc1n3CC=C`: -55.1%; for `CCn1c(SCc2nc3ccccc3s2)nnc1-c1ccccc1`: -11%.
`c1ccc(Cc2noc(CN3CCC(CN4CCOCC4)CC3)n2)cc1`: the “hERG current change (%, negative = inhibition) at 10uM” value turned out to be 4.64%.
Take `COc1ccc(-c2csc(NC(=O)c3cccc(N4C(=O)CCC4=O)c3)n2)cc1OC`: the “hERG current change (%, negative = inhibition) at 10uM” value is reported as -1.68%.
The same measure for `O=C(c1[nH]nc2c1CCc1ccccc1-2)N1CCN(Cc2ccc3c(c2)OCO3)CC1`: -26.9%; for `O=C(NC1=NCCS1)c1cc(Cl)ccc1Cl`: -24%; for `CCn1cc(C(=O)N2CCN(c3ccccn3)CC2)c2cc(OC)c(OC)cc2c1=O`: -14.4%.
The same measure for `O=C(NCc1ccco1)c1cc(-c2cccs2)nc2ccccc12`: -1.68%; for `CCOc1ccccc1CN1CCC(CO)(CCOc2ccccc2)CC1`: -80.2%; for `CC(C)(C#N)NC(=O)c1ccco1`: 4.37%.
For the molecule `O=C(CCC(=O)c1ccc(F)cc1)Nc1ccccc1Cl`, the “hERG current change (%, negative = inhibition) at 10uM” value is on record as 1.71%.
The same measure for `Clc1nc(NCc2ccco2)nc(N2CCCCC2)n1`: 33.5%; for `C=CCN1C(=O)c2ccc(C(=O)N3CCN(S(=O)(=O)c4cccc([N+](=O)[O-])c4)CC3)cc2C1=O`: -30.4%.
As for `Cc1occc1-c1nnc(SCC(=O)NC(C)(C)C)n1C(C)c1ccccc1` (stereo not drawn), the “hERG current change (%, negative = inhibition) at 10uM” value is recorded as -11.8%.
The same measure for `CCc1cccc2c(C(=O)COC(=O)c3ccccc3)c[nH]c12`: 11.7%; for `CCOC(=O)c1c(CN2CCCCC2C)oc2ccc(OC)cc12.Cl` (stereo not drawn): -58.9%; for `CCN1CCN(C(CNS(=O)(=O)c2ccccc2)c2ccccc2)CC1` (stereo not drawn): -34.8%.
For `CCOc1ccccc1CNCCNC(=O)c1nonc1N.Cl` the value was -13.5%; for `O=C(COc1ccc(C(=O)c2ccccc2)cc1)NCc1ccc(F)cc1`, -6.64%.
On to `COc1cc(C2/C(=C(\O)c3ccc4c(c3)CC(C)O4)C(=O)C(=O)N2c2nnc(C)s2)cc(OC)c1OC` (stereo not drawn), for which the “hERG current change (%, negative = inhibition) at 10uM” value is 9.14%.
For `CCCn1c2ccccc2c2cnn(CC(=O)NC3CCCCC3C)c(=O)c21` (stereo not drawn) the value was 11.7%; for `Cc1ccccc1CC(=O)N(CCN(C)C)CC1CCCN(Cc2ccccc2F)C1` (stereo not drawn), 1.19%.
With `COc1ccc(N2CCc3c(C)nc4c(OC)cccc4c32)cc1`, the “hERG current change (%, negative = inhibition) at 10uM” value is listed as -73.5%.
For `COc1cc2c(C(=O)NCCCN3CCN(c4cccc(Cl)c4)CC3)cn(C)c(=O)c2cc1OC` the value was -46%; for `CCCCN(CCCC)CCNC(=O)c1cn(C)c2ccc(S(=O)(=O)N(C)C3CCCCC3)cc2c1=O`, -76.7%.
For `CC(C)CN(C(=O)COC(=O)Cc1ccc(Cl)cc1)c1c(N)n(Cc2ccccc2)c(=O)[nH]c1=O` the value was 5.02%; for `Cc1ccc(NC2CCCN(C(=O)c3ccccc3N3CCOCC3)C2)cc1C` (stereo not drawn), -0.641%; for `CCOC(=O)C(NC(=O)Nc1cccc(C)n1)(OCC(F)(F)F)C(F)(F)F` (stereo not drawn), 5.06%.
The same measure for `COc1cccc(C(=O)C2CCCN(Cc3cn(C)nc3-c3ccccc3)C2)c1` (stereo not drawn): -68.8%; for `CCN1C(=O)/C(=C/c2cc(C)n(C)c2C)SC1=Nc1ccc(OC)cc1`: 9.24%; for `O=c1c(-c2ccc(Br)cc2)coc2c(CN3CCOCC3)c(O)ccc12`: -20.7%.
Turning to `COc1ccc(Cl)cc1NC(=O)CSc1nnc(-c2ccncc2)n1CC1CCCO1` (stereo not drawn), the “hERG current change (%, negative = inhibition) at 10uM” value worked out at -28.2%.
On to `COc1ccc(-c2cc3nc(-c4ccccc4)cc(N4CCC(O)CC4)n3n2)cc1`, for which the “hERG current change (%, negative = inhibition) at 10uM” value stood at -7.45%.
With `CC(C)CC(=O)N1CCN(S(=O)(=O)c2ccccc2)CC1`, the “hERG current change (%, negative = inhibition) at 10uM” value is 0.444%.
The same measure for `Cc1oc(-c2cccc(F)c2)nc1CN1CCCN(C(=O)c2ccco2)CC1`: -74.7%; for `O=C(NC(NNc1ccc([N+](=O)[O-])cc1)(C(F)(F)F)C(F)(F)F)c1ccc(F)cc1`: -2.67%.
Turning to `Nc1ccc2nc(-c3ccccc3)[nH]c2c1`, the “hERG current change (%, negative = inhibition) at 10uM” value is 6.5%.
For `COc1ccc(C)c2sc(N(CCCN(C)C)C(=O)c3ccc(S(=O)(=O)N(C)C)cc3)nc12.Cl`, the “hERG current change (%, negative = inhibition) at 10uM” value is recorded as -61.5%.
For `CC(Cc1ccccc1Sc1ccc(O)cc1)N(C)C.CCO.Cl` (stereo not drawn) the value was -69.5%; for `O=C(OCC(=O)N1CCC(c2ccccc2)=N1)c1ccc([N+](=O)[O-])s1`, -34.7%; for `CCOC(=O)C(NC(C)=O)C(=O)Nc1ccc(C)cc1C` (stereo not drawn), 15.7%.
For `COc1ccc(C)cc1NC(=O)C(OC(=O)c1ccc(Cl)c(S(=O)(=O)N(C)c2ccccc2)c1)c1ccccc1` (stereo not drawn), the “hERG current change (%, negative = inhibition) at 10uM” value is -0.711%.
